Measured values: PubChem BioAssay AID2081 (NMMLSC, 2009)
Activity calls are given as the source filed them. No rule for the calls is given here.

The compounds below were run against Bcl-2-like protein 2 (Homo sapiens) (UniProt Q92843) (assay: Bcl-W/Bim complex disruptors – biochemical, multiplexed, bead-based flow cytometry, HTS hits, confirmation (AID 2081)). Conditions: Bim-Bcl-W binding displacement; series mostly up to 100 µM.
Bcl-2-like protein 2 (Homo sapiens), sequence (Q92843 whole entry, looked up): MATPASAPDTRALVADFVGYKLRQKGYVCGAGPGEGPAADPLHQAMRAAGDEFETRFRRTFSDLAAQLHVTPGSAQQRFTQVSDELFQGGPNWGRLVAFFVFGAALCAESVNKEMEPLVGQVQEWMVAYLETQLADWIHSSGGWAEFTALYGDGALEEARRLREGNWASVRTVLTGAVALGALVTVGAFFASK

outcome, inactive:
CCN1C(=O)/C(=C\C=C2/C=CC=CN2CC)SC1=S
Cc1cc(-c2cc(-c3ccc(Cl)cc3)nc(N)c2C#N)co1
O=C1c2ccccc2C(=O)N1CN(C(=O)COc1ccc(Cl)cc1Cl)c1cccc(F)c1
CCN(CC)c1ccc(NC(=O)c2ccccc2F)cc1S(=O)(=O)Nc1ccccc1OC
Cc1ccc(-c2cc(C(=O)Nc3nccs3)c3ccccc3n2)o1
CCN(CC)c1ccc(NC(=O)c2ccccc2Br)cc1S(=O)(=O)Nc1ccccc1OC
CCN(CC)c1ccc(NC(=O)COc2ccccc2C)cc1S(=O)(=O)Nc1ccccc1OC
Cc1ccc(-c2nc3c(c(=O)[nH]c(=O)n3Cc3ccccc3)n2C)o1
C=CS(=O)(=O)c1sc(Cl)c(N2CCOCC2)c1[N+](=O)[O-]
Cc1ccc(-c2cc(-c3ccc(C)o3)nc(N)c2C#N)cc1
COc1ccccc1-n1c(-c2ccccc2)c[nH]c1=S
O=[N+]([O-])c1c(NCCCO)cc(Sc2nc3ccccc3s2)c2nonc12
Cc1ccc(-c2cc(-c3ccc(F)cc3)c(C#N)c(N)n2)o1
O=c1c2c(n3nnnc3n1Cc1ccccc1)-c1ccccc1CC21CCCC1
COc1ccc(N2C(=O)C(Cl)=C(NC3C(=O)N(c4ccccc4)N(C)C3C)C2=O)cc1 (stereo unspecified)
O=C1C(Cl)=C(N2CCN(c3ccccc3[N+](=O)[O-])CC2)C(=O)c2ccccc21
CC(=O)Nc1ccc(-n2cc(-c3ccccc3)[nH]c2=S)cc1
S=c1[nH]cc(-c2ccccc2)n1-c1ccccc1
CN(CCO)c1cc(Sc2nc3ccccc3s2)c2nonc2c1[N+](=O)[O-]
COc1ccc(N2C(=O)C(Cl)=C(Oc3cccc(OC)c3)C2=O)cc1
O=C(Nc1nnc(COc2ccc(Cl)cc2)s1)c1ccco1
O=C1/C(=C\c2ccco2)NC(=S)N1c1ccccc1
CNC(CC(=O)c1ccc([N+](=O)[O-])cc1)C(Cl)(Cl)Cl (stereo unspecified)
COc1cc(CNc2ccc3[nH]c(=O)[nH]c3c2)cc(Br)c1OCC(=O)NC(C)(C)C
CCN(CC)C(=O)COC(=O)c1cc(-c2ccco2)nc2ccccc12
Cc1ccc(C=NNC(=O)CSc2nnc(-c3ccc(Cl)cc3)n2-c2ccccc2)o1
